# Laboratory results: the supplement of paper PMC10849652
# About 8,800 targets were measured; listed, in parts, are those with a hit and a random draw of the rest. About 0.5% of all pairs of compound and target were hits. Values without a mark were called inactive.
# Legend:
# Assay in all cases: log2 fold change, soluble protein after heating vs DMSO (PISA); higher = thermal stabilisation; K562 lysate, 10 uM; active = over 0.2 and 3.5 SD of the protein, either way, in both replicates (recomputed)
# erlotinib = compound: C#Cc1cccc(Nc2ncnc3cc(OCCOC)c(OCCOC)cc23)c1 [erlotinib]
# Method in brief: (§1)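 Dounce homogenisation of K562 pellets in PBS pH 7.4 with 1 mM MgCl2 produced a crude extract, used at 1 mg/mL protein. Exposure to 10 μM compound lasted 30 min, and aliquots were then heated for 3 min across 48°C-58°C, pooled and brought to 0.5% NP-40 at 4°C. The supernatant after 21,000xg for 90 min was quantified by TMTpro 16plex LC-MS/MS with channel sums equalised. Duplicate values are given as log-two fold change in thermal stability relative to solvent controls.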
# [1] = compound: C/C(=N\NC(=O)C1=CC(=CC=C1)S(=O)(=O)N2CCOCC2)/C3=C(C=CC(=C3)Cl)O
# Method in brief: as §1
# [2] = compound: C1=CC(=CC=C1C2=NC3=C(N2)C=C(C=C3)C(=O)N)OC4=CC=C(C=C4)Cl
# Method in brief: as §1
# [3] = compound: C1=CC2=C(C=CC(=C2)/C=C\3/C(=O)NC(=NCC4=CC=CS4)S3)N=C1
# Method in brief: as §1
# [4] = compound: C1=CC=C2C(=C1)C3=NNC4=CC=CC(=C43)C2=O
# Method in brief: as §1
# [5] = compound: C1CCN(C1)C(=O)NC2=CC=CC(=C2)NC3=NC=C(C(=N3)NCCC4=CN=CN4)Br
# Method in brief: as §1
# [6] = compound: C1CN(CCC1(CC2=CC=C(C=C2)Cl)N)C3=NC=NC4=C3C=CN4
# Method in brief: as §1
# [7] = compound: C1=CC=C(C=C1)C2=NC(=C(N2)C3=CC=NC=C3)C4=CC(=C(C=C4)Cl)O
# Method in brief: as §1
# IRAK-1-4 Inhibitor I = compound: C1COCCN1CCN2C3=CC=CC=C3N=C2NC(=O)C4=CC(=CC=C4)[N+](=O)[O-] [IRAK-1-4 Inhibitor I]
# Method in brief: as §1
# [8] = compound: C1=CC2=NC=CN=C2C=C1/C=C/3\C(=O)NC(=O)S3
# Method in brief: as §1
# Sequence of UniProt O94760 (O94760 whole entry, looked up): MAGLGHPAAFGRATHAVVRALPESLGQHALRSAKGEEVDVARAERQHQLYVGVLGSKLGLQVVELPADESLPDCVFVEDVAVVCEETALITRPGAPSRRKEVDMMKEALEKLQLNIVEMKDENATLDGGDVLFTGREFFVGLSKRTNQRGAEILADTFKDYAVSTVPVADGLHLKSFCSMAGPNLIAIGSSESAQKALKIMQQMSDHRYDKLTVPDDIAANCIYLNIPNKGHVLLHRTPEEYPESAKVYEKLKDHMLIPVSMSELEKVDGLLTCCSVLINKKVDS
# Sequence of UniProt Q6ZWL3 (Q6ZWL3 whole entry, looked up): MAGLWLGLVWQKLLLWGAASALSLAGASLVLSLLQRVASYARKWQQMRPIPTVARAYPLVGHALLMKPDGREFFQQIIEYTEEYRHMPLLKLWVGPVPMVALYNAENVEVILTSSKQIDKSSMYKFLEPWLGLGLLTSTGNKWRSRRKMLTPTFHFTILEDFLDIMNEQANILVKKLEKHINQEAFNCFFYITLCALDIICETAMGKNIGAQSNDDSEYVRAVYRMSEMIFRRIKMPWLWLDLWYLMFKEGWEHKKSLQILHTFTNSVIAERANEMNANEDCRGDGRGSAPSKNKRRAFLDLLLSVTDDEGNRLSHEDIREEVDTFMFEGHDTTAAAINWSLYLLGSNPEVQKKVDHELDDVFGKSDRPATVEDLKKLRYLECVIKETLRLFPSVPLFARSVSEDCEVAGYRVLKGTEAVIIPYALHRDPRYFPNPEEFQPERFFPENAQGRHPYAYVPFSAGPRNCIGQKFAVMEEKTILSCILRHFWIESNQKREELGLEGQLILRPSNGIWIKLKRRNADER
# Sequence of UniProt P30622 (P30622 whole entry, looked up): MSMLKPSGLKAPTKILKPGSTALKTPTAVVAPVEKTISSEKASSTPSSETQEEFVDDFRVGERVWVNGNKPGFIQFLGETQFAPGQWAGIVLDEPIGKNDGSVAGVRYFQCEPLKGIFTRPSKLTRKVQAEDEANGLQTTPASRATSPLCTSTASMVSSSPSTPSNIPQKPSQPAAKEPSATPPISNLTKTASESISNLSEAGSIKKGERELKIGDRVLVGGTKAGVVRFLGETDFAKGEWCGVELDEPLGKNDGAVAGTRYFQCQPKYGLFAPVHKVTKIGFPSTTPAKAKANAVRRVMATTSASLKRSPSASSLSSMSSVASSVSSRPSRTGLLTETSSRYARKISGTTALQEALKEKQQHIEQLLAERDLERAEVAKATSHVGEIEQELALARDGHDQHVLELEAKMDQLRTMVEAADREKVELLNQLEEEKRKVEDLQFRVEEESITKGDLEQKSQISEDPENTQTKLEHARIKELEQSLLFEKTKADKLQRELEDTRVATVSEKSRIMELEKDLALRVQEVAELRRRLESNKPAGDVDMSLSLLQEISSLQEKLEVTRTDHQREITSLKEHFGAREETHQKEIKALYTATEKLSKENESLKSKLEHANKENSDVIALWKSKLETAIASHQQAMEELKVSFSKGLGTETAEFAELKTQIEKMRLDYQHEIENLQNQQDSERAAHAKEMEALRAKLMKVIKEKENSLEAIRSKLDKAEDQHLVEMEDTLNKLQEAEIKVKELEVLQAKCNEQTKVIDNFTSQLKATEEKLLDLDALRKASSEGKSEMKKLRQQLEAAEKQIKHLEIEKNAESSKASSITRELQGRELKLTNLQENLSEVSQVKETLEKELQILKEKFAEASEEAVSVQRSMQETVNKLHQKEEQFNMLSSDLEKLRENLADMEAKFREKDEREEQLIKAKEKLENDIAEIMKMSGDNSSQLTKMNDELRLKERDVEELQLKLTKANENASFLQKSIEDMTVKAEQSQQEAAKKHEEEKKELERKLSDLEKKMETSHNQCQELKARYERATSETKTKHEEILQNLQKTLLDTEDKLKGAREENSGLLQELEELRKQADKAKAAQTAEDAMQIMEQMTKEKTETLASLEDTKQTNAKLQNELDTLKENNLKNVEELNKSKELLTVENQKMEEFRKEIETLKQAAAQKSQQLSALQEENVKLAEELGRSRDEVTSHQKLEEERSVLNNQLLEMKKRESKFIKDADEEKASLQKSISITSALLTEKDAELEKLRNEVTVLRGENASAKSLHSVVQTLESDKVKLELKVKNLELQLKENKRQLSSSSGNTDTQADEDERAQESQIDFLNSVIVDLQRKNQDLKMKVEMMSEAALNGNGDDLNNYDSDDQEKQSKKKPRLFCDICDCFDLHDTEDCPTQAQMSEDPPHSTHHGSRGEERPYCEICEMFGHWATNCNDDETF
# Sequence of UniProt P53355 (P53355 whole entry, looked up): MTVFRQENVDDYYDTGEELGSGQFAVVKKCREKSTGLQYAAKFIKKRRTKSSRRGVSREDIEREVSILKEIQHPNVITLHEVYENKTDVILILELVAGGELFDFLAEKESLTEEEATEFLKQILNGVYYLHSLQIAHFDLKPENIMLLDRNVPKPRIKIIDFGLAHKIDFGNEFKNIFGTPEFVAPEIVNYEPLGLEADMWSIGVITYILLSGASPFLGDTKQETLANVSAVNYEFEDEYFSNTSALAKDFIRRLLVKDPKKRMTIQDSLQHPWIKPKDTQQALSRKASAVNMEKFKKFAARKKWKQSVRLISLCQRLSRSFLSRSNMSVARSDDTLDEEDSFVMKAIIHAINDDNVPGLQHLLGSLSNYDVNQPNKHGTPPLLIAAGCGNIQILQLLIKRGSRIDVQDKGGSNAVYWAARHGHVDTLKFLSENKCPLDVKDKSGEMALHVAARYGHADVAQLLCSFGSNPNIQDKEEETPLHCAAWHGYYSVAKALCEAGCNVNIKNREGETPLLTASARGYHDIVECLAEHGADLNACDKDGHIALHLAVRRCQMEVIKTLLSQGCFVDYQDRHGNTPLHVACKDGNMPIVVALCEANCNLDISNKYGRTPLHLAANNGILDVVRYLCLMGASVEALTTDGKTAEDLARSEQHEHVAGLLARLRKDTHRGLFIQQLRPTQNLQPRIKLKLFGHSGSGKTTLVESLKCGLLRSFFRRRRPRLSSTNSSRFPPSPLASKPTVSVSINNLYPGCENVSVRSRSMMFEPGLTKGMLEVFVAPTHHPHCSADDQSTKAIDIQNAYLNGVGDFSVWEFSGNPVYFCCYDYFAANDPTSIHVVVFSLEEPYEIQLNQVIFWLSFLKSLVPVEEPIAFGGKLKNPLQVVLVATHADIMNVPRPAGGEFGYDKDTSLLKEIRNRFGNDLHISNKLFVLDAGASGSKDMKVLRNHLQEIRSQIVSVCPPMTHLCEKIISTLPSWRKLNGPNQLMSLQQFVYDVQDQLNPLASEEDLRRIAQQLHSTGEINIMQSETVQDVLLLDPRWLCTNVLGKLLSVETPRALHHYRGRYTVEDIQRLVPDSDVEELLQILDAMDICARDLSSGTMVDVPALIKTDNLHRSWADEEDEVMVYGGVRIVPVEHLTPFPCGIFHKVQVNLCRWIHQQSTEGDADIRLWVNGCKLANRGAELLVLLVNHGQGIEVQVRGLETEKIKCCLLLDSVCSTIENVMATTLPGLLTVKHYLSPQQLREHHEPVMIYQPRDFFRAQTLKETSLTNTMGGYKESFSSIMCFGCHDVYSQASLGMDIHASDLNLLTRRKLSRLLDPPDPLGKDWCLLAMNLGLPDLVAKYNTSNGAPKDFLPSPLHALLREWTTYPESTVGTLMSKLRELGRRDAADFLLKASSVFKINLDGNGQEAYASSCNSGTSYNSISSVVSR
# Sequence of UniProt Q13948 (Q13948 whole entry, looked up): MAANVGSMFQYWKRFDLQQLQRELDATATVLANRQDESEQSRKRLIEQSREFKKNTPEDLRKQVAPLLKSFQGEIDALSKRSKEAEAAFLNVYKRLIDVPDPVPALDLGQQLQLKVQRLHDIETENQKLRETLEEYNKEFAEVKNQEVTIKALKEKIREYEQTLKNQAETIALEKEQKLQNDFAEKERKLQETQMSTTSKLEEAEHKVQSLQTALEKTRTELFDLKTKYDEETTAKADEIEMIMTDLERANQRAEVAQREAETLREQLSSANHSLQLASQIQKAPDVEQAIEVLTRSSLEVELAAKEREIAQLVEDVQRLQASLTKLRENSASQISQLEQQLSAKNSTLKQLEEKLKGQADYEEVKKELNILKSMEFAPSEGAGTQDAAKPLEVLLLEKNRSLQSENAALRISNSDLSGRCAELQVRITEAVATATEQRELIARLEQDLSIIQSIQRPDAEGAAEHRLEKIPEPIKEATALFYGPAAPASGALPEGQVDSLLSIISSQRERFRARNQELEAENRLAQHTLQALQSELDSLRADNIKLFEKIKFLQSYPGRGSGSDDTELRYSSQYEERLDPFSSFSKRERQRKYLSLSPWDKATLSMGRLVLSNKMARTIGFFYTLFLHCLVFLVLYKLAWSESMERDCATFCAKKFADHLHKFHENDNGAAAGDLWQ
# Sequence of UniProt Q9Y600 (Q9Y600 whole entry, looked up): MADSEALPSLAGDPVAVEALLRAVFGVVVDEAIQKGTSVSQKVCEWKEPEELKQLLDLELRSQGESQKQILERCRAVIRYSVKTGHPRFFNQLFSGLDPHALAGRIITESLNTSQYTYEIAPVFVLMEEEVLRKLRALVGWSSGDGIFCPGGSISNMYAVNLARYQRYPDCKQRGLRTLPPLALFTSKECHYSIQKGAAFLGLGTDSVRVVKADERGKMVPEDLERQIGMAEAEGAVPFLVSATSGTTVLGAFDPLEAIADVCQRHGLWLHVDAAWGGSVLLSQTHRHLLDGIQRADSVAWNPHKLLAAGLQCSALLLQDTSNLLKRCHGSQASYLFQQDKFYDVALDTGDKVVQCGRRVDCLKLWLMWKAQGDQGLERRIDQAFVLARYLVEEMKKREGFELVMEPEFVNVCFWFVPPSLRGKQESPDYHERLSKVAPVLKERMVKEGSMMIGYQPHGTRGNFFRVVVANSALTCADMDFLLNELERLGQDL
# Sequence of UniProt Q9BSY9 (Q9BSY9 whole entry, looked up): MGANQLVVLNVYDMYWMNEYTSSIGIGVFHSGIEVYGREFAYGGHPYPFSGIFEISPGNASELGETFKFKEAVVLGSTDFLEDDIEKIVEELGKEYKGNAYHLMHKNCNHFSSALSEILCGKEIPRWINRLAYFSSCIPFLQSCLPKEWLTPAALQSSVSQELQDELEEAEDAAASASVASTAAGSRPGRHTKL
Target,log2 fold change (erlotinib),log2 fold change [1],log2 fold change [2],log2 fold change [3],log2 fold change [4],log2 fold change [5],log2 fold change [6],log2 fold change [7],log2 fold change (IRAK-1-4 Inhibitor I),log2 fold change [8]
COL12A1 (UniProt Q99715),-0.016,-0.009,0.01,-0.008,-0.053,0.059,0.065,,,
DAPK1 isoform 3 (UniProt P53355),-0.015,-0.17,-0.306,-0.274,0.181,,,0.061,0.008,
CUX1 isoform 2 (UniProt Q13948),-0.029,-0.003,-0.229,0.034,0.02,-0.015,-0.008,-0.011,0.029,
CHMP4A (UniProt H0YIN6),,,,,,,,-0.055,0.142,0.06
DDAH1 (UniProt O94760),0,-0.008,0.006,-0.027,0.035,0.032,0.051,-0.006,-0.016,
DONSON (UniProt Q9NYP3),0,,0.051,,,,,0.06,-0.021,0.014
CYP4V2 (UniProt Q6ZWL3),-0.07,,0.014,,,,,0.099,0.074,0.126
"CLIP1, A0A3B3ITA2",,0.025,,0.004,-0.103,,,-0.039,0.121,
CSNK1D (UniProt P48730),,-0.32,,-0.06,0.415 (active),-0.031,0.013,0.124,-0.048,0.039
COL6A3 (UniProt P12111),-0.101,,0.14,,,,,-0.108,-0.071,-0.232
DDR1 isoform 5 (UniProt Q08345),,,,,,-0.011,-0.016,0.04,0.097,0.044
CSDE1 isoform 3 (UniProt O75534),,,,,,,,0.027,-0.011,0.13
CLIP1 isoform 2 (UniProt P30622),-0.067,,0.056,,,0.023,0.023,-0.055,0.026,-0.082
DLGAP5 isoform 3 (UniProt Q15398),,,,,,,,,,-0.009
DALRD3 (UniProt Q5D0E6),0.034,0.152,0.05,-0.413,0.021,0.031,-0.068,,,
DESI2 (UniProt Q9BSY9),,0.195,,-0.043,0.119,0.002,0.067,,,
CSAD isoform 3 (UniProt Q9Y600),-0.02,,0.064,,,,,0.044,-0.02,-0.115
